From the supplement of paper PMC6555819

What follows are sequences tested on VDR:RXRa (NR concentration 270 nM, RXRa partner concentration 90 nM) (assay: PBM binding z-score (relative to random genomic background probes); higher = stronger binding; sequences stand for … in GC…GCGATTGACAGCGTAGAATGAAGG).
Procedure: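 Protein-binding microarray (Agilent 4x180K custom design, double-stranded 60-nt probes: 5' GC cap, 34-nt variable region, 24-nt constant primer region; full probe sequence given). Purified or IVT nuclear receptor:RXRα heterodimers (3:1 NR:RXRα, mostly 270:90 nM) or homodimers were incubated for 1 h in PBS with 2% milk and no ligand, then detected with Alexa488 antibodies. Fluorescence from o1-orientation probes (~5 replicates averaged) was converted to z-scores against 500 random hg19 background probes. Variable regions are seed direct-repeat (DR0–DR5) sites, all their single-nucleotide variants and half-site ablations.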
CCGAGTAGGTAACGAGGGGGCATTCAGTGCGAAT was tested, and the PBM binding z-score was 4.19.
Work on CCTACTGGGCCACGTAAGGTCATTGATTCAGTGA yielded a PBM binding z-score of 3.69.
TCGAGTAGGCTACGGGGGCATTCAGGGATGAAGA gave a PBM binding z-score of 2.2.
For TCTAGTTGGTCACGGGGGTCACACACGACGGGTA, the PBM binding z-score was 6.57.
In the case of CCTTACCGGTCAAGGTTATAGCACGGGTGGTACG, the PBM binding z-score was 0.829.
With TCGAGTATGTTACGGGGGCATTCAGGGATGAAGA the PBM binding z-score was 3.48.
For TCGAGTAGGTTACGGGGGCATACAGGGATGAAGA, the PBM binding z-score was 3.54.
CGTCAAAGTTCAACTAATGTAACGTAAAGCACGC gave a PBM binding z-score of 4.2.
For GCTTACGGGTCAAAGGTTATAGTATGAATAGAAT, the PBM binding z-score was 5.76.
CGTCAAAGTTCTAGGTAACGTAACAGAAAGCAGC gave a PBM binding z-score of 0.0814.
CGAACTAGGACAAAGGACAGTGAAAGGCGACGTA gave a PBM binding z-score of -0.353.
With CGAATTAGGTCAAAGGACAGTGAAAGGCGACGTA the PBM binding z-score was 1.65.
Sequence CGAACTAGGTCACCAGGACAGTGAGGAGGTTGGA has a PBM binding z-score of 1.83.
With CCAACTAGGTCATTGACAGGACAGTGAATAGTAA the PBM binding z-score was 2.29.
With CGAACGAGGTCAGAACAGGACAGTGAAGGATGAT the PBM binding z-score was 3.67.
ATCGAAAGGTCGTGACGTGAGTATACAGAAAGGC gave a PBM binding z-score of 3.03.
For CGAACTAGGTCACCACGACAGTGAAGAGGTTGGA, the PBM binding z-score was 2.04.
AGTGAAAGTTCAGGACGAGGTAACGTAAAGCACG was tested, and the PBM binding z-score was 2.81.
For TCGAGTAGGTTACGGGGGCCTTCAGGGATGAAGA, the PBM binding z-score was 2.11.
In the case of TTACCAAGGTGAAGGTCGTGGATCCCTCTGTAGA, the PBM binding z-score was 1.28.
CCTGCTAGGTCAATGGTCAGCTAAAGCAGCTCGC showed a PBM binding z-score of 1.02.
For GCTGCTAGGTCAGGATGGTCAGCTAACGGGTACG, the PBM binding z-score was 0.56.
CCTGCTAGTTCATGGTCAGCTAATCTACAGTATG gave a PBM binding z-score of 0.708.
With ACTTACGGGTCAACGACGTTATAGCACGCGTATA the PBM binding z-score was 4.
For CCGAGTAGGTTACGAGGGGGGATTCAGTGCGAAT, the PBM binding z-score was 3.17.
Work on CCTACTGGGCCAAGCTCATTGATCAGTCAAAGCA yielded a PBM binding z-score of -0.667.
In the case of CGAACTAGGTCAAAGAACAGTGAAAGGCGACGTA, the PBM binding z-score was 0.943.
Sequence CCTTACGGGTCACGGGGTTATAGCACGACGAGCG has a PBM binding z-score of 5.75.
In the case of CGAACTAGTTCAAGGACAGTGAATCTCCGCACGC, the PBM binding z-score was 0.348.
TGGAGTAGGTTACGGGGGCATTCAGGGATGAAGA was tested, and the PBM binding z-score was 4.24.
Work on CTCCAAAGGTCGGTTGAGGTGAGTATACGGATAA yielded a PBM binding z-score of 2.42.
Work on TCGATTAGGTTACGGGGGCATTCAGGGATGAAGA yielded a PBM binding z-score of 4.31.
In the case of CTATGTACGTTAAGGGGGTCATTCAGTTTGAAAG, the PBM binding z-score was 6.72.
Work on AGACAAAGTTCAGGACGAGGTAACGTAAAGCACG yielded a PBM binding z-score of 2.91.
Work on AGTCAAAGGTCAGGACGAGGTAACGTAAAGCACG yielded a PBM binding z-score of 4.83.
CCTACTGGGCCATTGAGAGGTCATTGATCATATG was tested, and the PBM binding z-score was 3.81.
In the case of AATACAGGGTCACTTGGCCAGAGTAGGTACGAAT, the PBM binding z-score was 4.36.
ATATGCAGGTTATCGGGTCATTCAGTTTGCGCAT gave a PBM binding z-score of 5.27.
CCTTACGGGTCAAGGTAATAGCACGGGTGGTACG showed a PBM binding z-score of 2.65.
TCGAGTAGGTGACGGGGGCATTCAGGGATGAAGA was tested, and the PBM binding z-score was 3.36.
